The values below come from ChEMBL document CHEMBL1961873, “Compounds: GSK PKIS; Assays: Nanosyn kinase panel” (2012).

In general, inhibition refers to the relative decrease from the control value, in per cent.

Assay [1] deals with Sphingosine kinase 1 (Homo sapiens) (UniProt Q9NYA1). Conditions: at 1 µM.
Assay [2] addresses T1, Sphingosine kinase 2 (Homo sapiens) (UniProt Q9NRA0).
T1 sequence (whole entry): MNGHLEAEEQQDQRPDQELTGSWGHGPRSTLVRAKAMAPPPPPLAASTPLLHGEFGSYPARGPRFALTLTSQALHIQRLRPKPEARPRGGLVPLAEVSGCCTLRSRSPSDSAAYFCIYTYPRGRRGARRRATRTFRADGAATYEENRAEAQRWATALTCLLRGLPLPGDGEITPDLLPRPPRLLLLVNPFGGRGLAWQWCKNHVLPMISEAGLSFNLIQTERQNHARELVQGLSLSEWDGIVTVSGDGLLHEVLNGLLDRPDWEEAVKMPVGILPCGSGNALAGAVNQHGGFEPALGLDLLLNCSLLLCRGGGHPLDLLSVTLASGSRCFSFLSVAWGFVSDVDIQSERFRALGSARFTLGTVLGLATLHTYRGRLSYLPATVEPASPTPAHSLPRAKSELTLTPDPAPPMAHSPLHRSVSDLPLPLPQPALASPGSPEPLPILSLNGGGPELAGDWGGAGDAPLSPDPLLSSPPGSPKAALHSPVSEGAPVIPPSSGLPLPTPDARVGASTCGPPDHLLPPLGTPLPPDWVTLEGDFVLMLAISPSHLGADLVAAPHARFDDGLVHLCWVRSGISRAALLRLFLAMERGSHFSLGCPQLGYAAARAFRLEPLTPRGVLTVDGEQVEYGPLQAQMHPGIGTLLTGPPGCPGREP
Conditions: at 0.1 µM.

The target in assay [3] is T1, Sphingosine kinase 2 (Homo sapiens). The note with it: at 1 µM.
In assay [4] the target is Casein kinase II subunit alpha (Homo sapiens) (UniProt P68400). Conditions: at 0.1 µM.
For assay [5] the target is unchanged. The note with it: at 1 µM.
Assay [6] addresses T2, Inhibitor of nuclear factor kappa-B kinase subunit alpha (Homo sapiens) (UniProt O15111).
T2 sequence (whole entry): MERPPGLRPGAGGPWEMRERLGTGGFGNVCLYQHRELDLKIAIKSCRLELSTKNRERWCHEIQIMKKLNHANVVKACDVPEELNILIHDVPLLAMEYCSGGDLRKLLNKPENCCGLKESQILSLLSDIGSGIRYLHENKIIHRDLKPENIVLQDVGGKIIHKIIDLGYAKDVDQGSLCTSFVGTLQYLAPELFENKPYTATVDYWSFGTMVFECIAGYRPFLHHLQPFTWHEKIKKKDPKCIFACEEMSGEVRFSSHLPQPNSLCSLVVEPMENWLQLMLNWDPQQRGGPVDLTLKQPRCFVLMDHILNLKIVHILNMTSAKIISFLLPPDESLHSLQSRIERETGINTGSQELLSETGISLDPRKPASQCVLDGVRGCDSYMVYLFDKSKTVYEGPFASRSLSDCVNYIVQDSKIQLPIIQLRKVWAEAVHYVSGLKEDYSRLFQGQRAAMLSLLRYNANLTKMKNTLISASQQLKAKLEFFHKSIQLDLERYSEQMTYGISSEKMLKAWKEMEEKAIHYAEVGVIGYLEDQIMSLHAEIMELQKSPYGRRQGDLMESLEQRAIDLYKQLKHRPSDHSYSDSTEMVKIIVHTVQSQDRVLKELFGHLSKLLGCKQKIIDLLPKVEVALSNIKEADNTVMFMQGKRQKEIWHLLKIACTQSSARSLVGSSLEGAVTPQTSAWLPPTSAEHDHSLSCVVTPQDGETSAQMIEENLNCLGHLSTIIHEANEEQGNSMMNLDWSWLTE
Conditions: at 0.1 µM.

In assay [7] the target is T2, Inhibitor of nuclear factor kappa-B kinase subunit alpha (Homo sapiens). Conditions: at 1 µM.
For assay [8], the target named is T3, Inhibitor of nuclear factor kappa-B kinase subunit beta (Homo sapiens) (UniProt O14920).
T3 sequence (whole entry): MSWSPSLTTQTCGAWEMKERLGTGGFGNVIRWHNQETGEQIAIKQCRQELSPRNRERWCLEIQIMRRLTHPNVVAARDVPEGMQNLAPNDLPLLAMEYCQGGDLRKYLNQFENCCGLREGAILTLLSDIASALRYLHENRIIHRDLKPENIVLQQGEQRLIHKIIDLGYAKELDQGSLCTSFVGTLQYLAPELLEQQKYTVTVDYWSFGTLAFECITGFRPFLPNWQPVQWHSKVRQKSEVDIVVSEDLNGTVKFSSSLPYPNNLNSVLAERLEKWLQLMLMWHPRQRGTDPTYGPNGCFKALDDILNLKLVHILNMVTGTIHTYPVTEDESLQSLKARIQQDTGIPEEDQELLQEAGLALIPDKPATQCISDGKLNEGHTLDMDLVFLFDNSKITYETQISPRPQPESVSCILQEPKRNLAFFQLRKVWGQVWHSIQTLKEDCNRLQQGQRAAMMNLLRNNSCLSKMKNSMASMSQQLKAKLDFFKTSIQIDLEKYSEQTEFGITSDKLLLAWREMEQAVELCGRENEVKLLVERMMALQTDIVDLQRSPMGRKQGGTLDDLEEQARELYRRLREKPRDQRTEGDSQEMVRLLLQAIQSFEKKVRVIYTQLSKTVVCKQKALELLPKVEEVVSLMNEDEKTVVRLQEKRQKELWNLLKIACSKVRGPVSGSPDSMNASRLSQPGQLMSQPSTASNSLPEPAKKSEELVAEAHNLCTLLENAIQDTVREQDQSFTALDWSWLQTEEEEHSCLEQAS
Conditions: at 0.1 µM.

Assay [9] deals with T3, Inhibitor of nuclear factor kappa-B kinase subunit beta (Homo sapiens). The note with it: at 1 µM.
Assay [10] addresses T4, Inhibitor of nuclear factor kappa-B kinase subunit epsilon (Homo sapiens) (UniProt Q14164).
T4 sequence (whole entry): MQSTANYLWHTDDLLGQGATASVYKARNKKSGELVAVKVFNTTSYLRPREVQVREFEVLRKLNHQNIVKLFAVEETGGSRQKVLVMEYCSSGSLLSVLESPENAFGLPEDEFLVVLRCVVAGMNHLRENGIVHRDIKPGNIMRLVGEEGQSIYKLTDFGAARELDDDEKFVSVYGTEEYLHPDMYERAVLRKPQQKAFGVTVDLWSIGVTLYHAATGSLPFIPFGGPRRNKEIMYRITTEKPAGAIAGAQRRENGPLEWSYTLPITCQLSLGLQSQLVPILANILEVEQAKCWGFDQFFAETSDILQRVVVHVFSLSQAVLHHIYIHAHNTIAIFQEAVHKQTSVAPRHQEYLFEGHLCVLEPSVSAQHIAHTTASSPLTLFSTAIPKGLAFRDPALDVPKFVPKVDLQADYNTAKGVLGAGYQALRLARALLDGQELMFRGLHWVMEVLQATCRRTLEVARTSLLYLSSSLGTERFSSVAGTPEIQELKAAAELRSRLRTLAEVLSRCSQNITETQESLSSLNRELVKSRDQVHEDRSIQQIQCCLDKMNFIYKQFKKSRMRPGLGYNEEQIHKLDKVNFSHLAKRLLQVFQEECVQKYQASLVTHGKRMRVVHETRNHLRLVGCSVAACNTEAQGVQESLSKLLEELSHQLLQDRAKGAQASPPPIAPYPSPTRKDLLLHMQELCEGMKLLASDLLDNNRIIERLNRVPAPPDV
Conditions: at 0.1 µM.

Assay [11] concerns the target T4, Inhibitor of nuclear factor kappa-B kinase subunit epsilon (Homo sapiens). The note with it: at 1 µM.
The target in assay [12] is T5, Serine/threonine-protein kinase Nek1 (Homo sapiens) (UniProt Q96PY6).
T5 sequence (whole entry): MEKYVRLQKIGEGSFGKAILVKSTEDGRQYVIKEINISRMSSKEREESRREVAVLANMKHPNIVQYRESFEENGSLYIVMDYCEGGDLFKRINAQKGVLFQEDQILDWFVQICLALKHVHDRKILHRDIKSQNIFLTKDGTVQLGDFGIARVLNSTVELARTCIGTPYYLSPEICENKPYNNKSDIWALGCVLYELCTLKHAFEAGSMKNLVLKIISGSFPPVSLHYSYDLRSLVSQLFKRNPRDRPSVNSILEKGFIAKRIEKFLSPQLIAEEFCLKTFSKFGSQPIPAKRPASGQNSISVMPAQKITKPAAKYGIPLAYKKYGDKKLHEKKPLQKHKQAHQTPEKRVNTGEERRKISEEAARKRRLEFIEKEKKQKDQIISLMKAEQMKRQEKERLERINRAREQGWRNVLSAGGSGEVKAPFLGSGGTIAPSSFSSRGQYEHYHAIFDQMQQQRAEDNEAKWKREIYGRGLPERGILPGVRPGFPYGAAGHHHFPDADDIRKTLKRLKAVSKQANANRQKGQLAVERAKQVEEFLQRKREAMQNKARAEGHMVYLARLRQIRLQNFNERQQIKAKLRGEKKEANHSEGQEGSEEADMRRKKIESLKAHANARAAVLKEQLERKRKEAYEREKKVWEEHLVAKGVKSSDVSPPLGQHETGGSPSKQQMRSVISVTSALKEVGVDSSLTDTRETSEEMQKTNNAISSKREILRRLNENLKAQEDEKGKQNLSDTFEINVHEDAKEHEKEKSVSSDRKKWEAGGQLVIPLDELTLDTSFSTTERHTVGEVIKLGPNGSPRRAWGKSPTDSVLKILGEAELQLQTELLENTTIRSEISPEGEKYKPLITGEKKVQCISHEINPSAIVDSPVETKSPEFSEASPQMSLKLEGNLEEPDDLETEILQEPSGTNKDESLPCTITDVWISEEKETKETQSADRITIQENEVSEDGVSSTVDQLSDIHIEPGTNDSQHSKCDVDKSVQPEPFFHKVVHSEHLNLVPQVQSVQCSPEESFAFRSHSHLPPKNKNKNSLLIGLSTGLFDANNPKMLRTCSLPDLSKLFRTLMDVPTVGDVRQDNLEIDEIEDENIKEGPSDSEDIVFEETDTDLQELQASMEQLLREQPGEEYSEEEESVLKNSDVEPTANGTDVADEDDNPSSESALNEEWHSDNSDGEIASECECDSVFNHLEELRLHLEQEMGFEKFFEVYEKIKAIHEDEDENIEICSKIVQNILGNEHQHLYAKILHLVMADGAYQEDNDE
The note with it: at 0.1 µM.

Assay [13] addresses T5, Serine/threonine-protein kinase Nek1 (Homo sapiens). Conditions: at 1 µM.
Assay [14] has as its target T6, Serine/threonine-protein kinase Nek2 (Homo sapiens) (UniProt P51955).
T6 sequence (whole entry): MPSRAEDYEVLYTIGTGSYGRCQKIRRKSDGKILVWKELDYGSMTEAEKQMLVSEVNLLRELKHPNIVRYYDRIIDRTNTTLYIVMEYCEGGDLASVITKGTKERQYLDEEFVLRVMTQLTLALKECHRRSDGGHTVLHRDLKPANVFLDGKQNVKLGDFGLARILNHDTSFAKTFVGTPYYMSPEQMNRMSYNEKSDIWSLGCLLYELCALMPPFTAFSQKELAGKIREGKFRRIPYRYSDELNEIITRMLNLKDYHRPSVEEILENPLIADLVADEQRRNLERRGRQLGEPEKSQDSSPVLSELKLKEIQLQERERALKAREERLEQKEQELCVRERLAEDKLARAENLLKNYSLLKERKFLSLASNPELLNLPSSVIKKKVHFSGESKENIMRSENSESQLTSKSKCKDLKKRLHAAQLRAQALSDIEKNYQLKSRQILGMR
The note with it: at 0.1 µM.

Assay [15] deals with T6, Serine/threonine-protein kinase Nek2 (Homo sapiens). The note with it: at 1 µM.
Assay [16] concerns the target Serine/threonine-protein kinase Nek6 (Homo sapiens) (UniProt Q9HC98). Conditions: at 0.1 µM.
Assay [17] has the same target. The note with it: at 1 µM.
For assay [18], the target named is Serine/threonine-protein kinase Nek7 (Homo sapiens) (UniProt Q8TDX7). The note with it: at 0.1 µM.
Assay [19] shares this target. The note with it: at 1 µM.
Assay [20] has as its target T7, Serine/threonine-protein kinase Nek9 (Homo sapiens) (UniProt Q8TD19).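 Further: reported value is the mean percent inhibition of NEK9.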
T7 sequence (whole entry): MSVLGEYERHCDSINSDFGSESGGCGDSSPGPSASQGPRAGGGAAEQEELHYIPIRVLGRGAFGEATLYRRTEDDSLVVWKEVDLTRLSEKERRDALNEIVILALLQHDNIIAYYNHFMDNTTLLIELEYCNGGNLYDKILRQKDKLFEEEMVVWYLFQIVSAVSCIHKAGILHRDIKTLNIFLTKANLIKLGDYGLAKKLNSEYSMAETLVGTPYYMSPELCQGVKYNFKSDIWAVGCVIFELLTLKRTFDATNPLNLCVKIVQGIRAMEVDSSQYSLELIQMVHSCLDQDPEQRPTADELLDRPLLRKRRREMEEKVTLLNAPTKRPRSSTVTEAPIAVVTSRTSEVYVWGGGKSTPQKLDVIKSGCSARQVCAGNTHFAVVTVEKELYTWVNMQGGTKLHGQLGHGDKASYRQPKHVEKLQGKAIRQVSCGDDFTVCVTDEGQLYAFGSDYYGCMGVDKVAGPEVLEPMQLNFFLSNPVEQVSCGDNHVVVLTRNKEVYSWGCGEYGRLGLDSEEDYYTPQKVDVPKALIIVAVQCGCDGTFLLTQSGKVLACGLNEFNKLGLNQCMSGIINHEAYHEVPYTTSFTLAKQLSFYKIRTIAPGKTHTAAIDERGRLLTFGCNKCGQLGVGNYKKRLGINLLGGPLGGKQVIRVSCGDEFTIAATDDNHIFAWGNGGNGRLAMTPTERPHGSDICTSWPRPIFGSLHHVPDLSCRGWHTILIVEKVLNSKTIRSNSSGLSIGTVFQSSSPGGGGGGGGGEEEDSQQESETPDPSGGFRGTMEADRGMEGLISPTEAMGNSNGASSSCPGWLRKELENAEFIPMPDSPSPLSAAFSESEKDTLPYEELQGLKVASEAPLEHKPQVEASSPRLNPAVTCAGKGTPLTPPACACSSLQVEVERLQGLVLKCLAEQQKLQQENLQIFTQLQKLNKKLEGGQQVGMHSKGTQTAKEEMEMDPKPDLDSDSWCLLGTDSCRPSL
The note with it: at 0.1 µM.

Chain of Casein kinase II subunit alpha (Homo sapiens) (P68400 whole entry, looked up): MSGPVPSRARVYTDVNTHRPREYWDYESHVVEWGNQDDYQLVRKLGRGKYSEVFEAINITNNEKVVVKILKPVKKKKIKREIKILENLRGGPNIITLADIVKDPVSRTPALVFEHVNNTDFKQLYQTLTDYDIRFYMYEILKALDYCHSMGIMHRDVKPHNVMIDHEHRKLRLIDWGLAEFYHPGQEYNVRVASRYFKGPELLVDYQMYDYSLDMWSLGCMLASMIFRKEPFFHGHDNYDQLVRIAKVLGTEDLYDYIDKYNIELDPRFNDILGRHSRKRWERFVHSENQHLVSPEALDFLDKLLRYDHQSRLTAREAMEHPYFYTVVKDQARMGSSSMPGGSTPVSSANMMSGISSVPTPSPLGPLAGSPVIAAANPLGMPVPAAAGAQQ
Chain of Serine/threonine-protein kinase Nek6 (Homo sapiens) (Q9HC98 whole entry): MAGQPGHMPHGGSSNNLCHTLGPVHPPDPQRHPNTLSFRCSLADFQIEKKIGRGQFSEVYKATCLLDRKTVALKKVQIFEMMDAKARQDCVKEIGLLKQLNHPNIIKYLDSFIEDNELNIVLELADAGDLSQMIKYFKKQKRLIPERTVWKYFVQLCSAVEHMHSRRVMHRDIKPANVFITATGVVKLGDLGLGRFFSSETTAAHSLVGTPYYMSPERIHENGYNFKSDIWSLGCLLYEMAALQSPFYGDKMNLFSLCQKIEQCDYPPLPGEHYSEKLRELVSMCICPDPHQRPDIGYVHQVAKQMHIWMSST
Chain of Serine/threonine-protein kinase Nek7 (Homo sapiens) (Q8TDX7 whole entry, looked up): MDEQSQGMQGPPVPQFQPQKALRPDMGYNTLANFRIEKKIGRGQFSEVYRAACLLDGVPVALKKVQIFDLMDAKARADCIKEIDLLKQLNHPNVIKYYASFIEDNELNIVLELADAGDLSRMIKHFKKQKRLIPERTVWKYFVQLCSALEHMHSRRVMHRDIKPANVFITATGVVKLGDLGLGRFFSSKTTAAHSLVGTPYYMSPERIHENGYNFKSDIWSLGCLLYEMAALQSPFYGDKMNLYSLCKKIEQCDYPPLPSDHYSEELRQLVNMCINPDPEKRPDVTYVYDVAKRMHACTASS
Chain of Sphingosine kinase 1 (Homo sapiens) (Q9NYA1 whole entry): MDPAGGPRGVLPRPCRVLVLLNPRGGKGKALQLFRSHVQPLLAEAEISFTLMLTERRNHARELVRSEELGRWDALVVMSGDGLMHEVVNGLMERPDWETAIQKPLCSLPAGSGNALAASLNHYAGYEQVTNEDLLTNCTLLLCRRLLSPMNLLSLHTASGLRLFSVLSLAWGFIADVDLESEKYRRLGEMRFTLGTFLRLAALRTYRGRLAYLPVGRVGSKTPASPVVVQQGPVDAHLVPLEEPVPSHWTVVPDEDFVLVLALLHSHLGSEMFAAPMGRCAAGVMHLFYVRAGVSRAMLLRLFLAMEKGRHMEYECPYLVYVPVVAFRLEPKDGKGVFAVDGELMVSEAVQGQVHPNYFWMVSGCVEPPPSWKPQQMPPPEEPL

Take `COc1cc2c(cc1Nc1nc(Nc3ccsc3C(N)=O)c3cc[nH]c3n1)N(C(=O)CN(C)C)CCC2(C)C`: the inhibition in assay [1] is 1.56%; in assay [2], -0.3%; in [3], -2.8%; in assay [4], 39.4%; in assay [5], 75.3%; in assay [6] it was 5.27%. Besides, the inhibition in assay [7] came out at 0.27%; in assay [8], 8.68%; in assay [9], 6.07%; in assay [10], 10.8%; in assay [11], 35.2%; in assay [12], 2.74%. For the same compound, the inhibition in [13] came out at 2.8%; in assay [14], 6.02%; in assay [15], 7.22%; in assay [16], 2.59%; in assay [17] it was 5.27%; in assay [18] it was 12.7%. Further, the inhibition in assay [19] was 42.1%; in assay [20], 4.77%.
